In PubChem BioAssay:

Test system: Wnt5a (protein binding on small-molecule microarray)
Assay: Wnt5a binders on small-molecule microarray, primary screen, biophysical, 635/667 nm fluorescence (AID 1142);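 note: fluorescence read at 667 nm with signal to noise per printed feature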
Settings: 635 nm fluorescence, higher = more signal

Compound | composite z-score
COCCOC(=O)N1C(=O)[C@@]2(c3cc(C#CCC(C(=O)OC)C(=O)OC)ccc31)[C@H](C(N)=O)[C@H]1C(=O)O[C@H](c3ccccc3)[C@H](c3ccccc3)N1[C@@H]2c1ccc(O)cc1 | 0.449
COc1cc(OC)c(C(O)C2C=CC3C(=O)N(c4ccccc4)C(=O)C3N2Nc2ccc(C(C)C)cc2)cc1Br (stereo not given) | 0.386
C#CCN1[C@@H](Cc2ccccc2)C(=O)O[C@H](Cc2ccccc2)[C@@H]1/C=C/C1CC1 | -0.0041
CN(C)CCCNC(=O)[C@@H]1c2ccccc2C(=O)N(Cc2ccccc2C(F)(F)F)[C@H]1c1ccc(CO)cc1 | 0.0246
COc1ccc([Si](C)(C)[C@H]2[C@H](CCO)O[C@@]3(C(=O)N(Cc4ccc(NC(=O)[C@H](C)O)cc4)c4ccccc43)[C@@H]2C)cc1 | 0.185
CCOC(=O)C[C@H]1[C@H](OC(=O)c2ccccc2-c2ccccc2)[C@@H](NC(=O)c2ccc3ccccc3c2)c2cc(OCCCO)ccc2N1C(=O)Cc1ccc(OC)cc1 | 0.23
COCCCN1C(=O)[C@@]2(c3ccc([N+](=O)[O-])cc3)CC(=O)N(CC34CC5CC(CC(C5)C3)C4)[C@@H]2c2ccc(CO)cc21 | -0.15
C=C1C(=O)C=C2CN(C(=O)c3ccccc3)[C@@](Cc3ccc(OC)cc3)(C(=O)OC)[C@@H]12 | 0.458
C=CCNC(=O)[C@H]1[C@@H]2C(=O)O[C@@H](c3ccccc3)[C@@H](c3ccccc3)N2[C@@H](c2ccc(OCCO)cc2)[C@]12C(=O)Nc1ccccc12 | -0.159
COCCOC(=O)N1C(=O)[C@@]2(c3ccccc31)[C@H](c1ccc(O)cc1)N1[C@H](c3ccccc3)[C@H](c3ccccc3)OC(=O)[C@H]1[C@@H]2C(=O)N1CCCCCCC1 | 1.08
